The source of these data is PubChem BioAssay (NCATS).

Test [1] can be described thus: qHTS assay for small molecule disruptors of the mitochondrial membrane potential - 1 hr assay (AID 651754; calls by dose curve; further: nearly all actives have a fitted effect of over 35% in size; further: potency means the concentration at half of the fitted maximal effect). The essentials: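 HepG2 cells, attached overnight at 37C, were exposed to compound or DMSO vehicle for 1 hr at 37C, 5% CO2, then stained with Mito-MPS dye for 30 min. Red aggregate versus green monomer fluorescence reports membrane potential.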
In general terms: In qHTS, concentration-response curves come from the screen itself.

Test [2] is described as follows: qHTS assay for small molecule disruptors of the mitochondrial membrane potential - 5 hr assay (AID 651755; calls by dose curve; further: nearly all actives have a fitted effect of over 40% in size; further: potency means the concentration at half of the fitted maximal effect). The essentials:
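HepG2, 2,000 cells/well, overnight attach; cpd or DMSO 5 hr, 37C/5% CO2; Mito-MPS 30 min 37C; fluor 490/535 + 540/590 nm.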

In test [3] the target is Tumor necrosis factor (Homo sapiens) (UniProt P01375). The test can be described thus: qHTS assay to identify small molecules that stimulate Tumor Necrosis Factor-alpha (TNF-alpha) secretion (AID 651757; active means well fitted curve in the direction sought with a large enough effect in the signal ratio; the % refers to the signal ratio; further: 0% is about no effect). The method in brief: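 THP-1 cells were exposed to compounds for 17 hrs at 37 C, after which secreted TNF-alpha was measured by homogeneous HTRF (TR-FRET) using cryptate- and XL665-labeled anti-TNF-alpha antibodies, read after 3 hr at room temperature.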

Test [4] is described as follows: qHTS assay for environmental chemicals that activate the Aryl hydrocarbon Receptor (AhR) signaling pathway (AID 651777). Further: nearly all actives have a fitted effect of over 15% in size. Further: potency means the concentration at half of the fitted maximal effect. On activation: % of control where 0% means no effect. The following applies: 1A2-DRE human hepatoma cells, luciferase, 24 h; activation: stronger effect = higher value. The essentials:
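Measured luciferase activity, read 30 min after One-Glo addition at room temperature, from human hepatoma cells bearing a dioxin response element–CYP1A2 promoter reporter and exposed to compound for 24 hr at 37 C.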

The target in test [5] is Peroxisome proliferator-activated receptor alpha (Homo sapiens) (UniProt Q07869). The test can be described thus: qHTS assay for small molecule agonists of the peroxisome proliferator-activated receptor alpha (PPARalpha) signaling pathway (AID 651778). Further: potency means the concentration at half of the fitted maximal effect. On max response: % of control where 0% means no effect. To be noted: PathHunter PPARalpha complementation, chemiluminescence, 6 h; max response: stronger effect = higher value. The method in brief: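 Chemiluminescence from complemented enzyme reported PPARalpha activation in cells after 6 hr of compound treatment at 37 C. The detection reagent was incubated for 60 min at room temperature, and compounds were scored as agonists.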

Test [6] concerns the target Nuclear receptor ROR-gamma (Homo sapiens) (UniProt P51449). Nature of the test: qHTS assay for small molecule antagonists of the retinoid-related orphan receptor gamma (ROR-gamma) signaling pathway (AID 651802). Further: nearly all actives have a fitted effect of over 60% in size. Further: potency means the concentration at half of the fitted maximal effect. The method in brief:
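CHO cells carrying TET-inducible ROR-gamma and an ROR response element–luciferase reporter were exposed to compound, then induced with doxycycline. After 16hr at 37C, luminescence was read; lower signal indicates antagonism.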

A short description of test [7]: qHTS for compounds that reverse cellular toxicity of Amyloid beta (A-beta) peptide in yeast: LOPAC Validation Assay (AID 720559).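 Further: plate controls were DMSO for no effect and equimolar ferric chloride plus clioquinol rescue for full effect.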 The essentials:
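OD600 growth readout after 48 hr at 30 C; A-beta-toxic yeast plus pinned compounds in medium. Normalization: DMSO = negative, equimolar FeCl3 + clioquinol = positive.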

Test [8] addresses Tyrosine-protein kinase Yes (Homo sapiens) (UniProt P07947). Nature of the test: qHTS for small molecule inhibitors of Yes1 kinase: Primary Screen (AID 686947). Further: nearly all actives have a fitted effect of over 60% in size. Further: potency means the concentration at half of the fitted maximal effect. The method in brief:
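ADP-Glo luminescence readout; final 4 nM Yes1, 0.1 mM ATP, 0.3 mg/mL poly(E4Y), Tris pH 7.5, MgCl2, DTT, Brij-35. 20 min compound preincubation, 60 min reaction at RT. Normalized to DMSO wells with and without enzyme.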

Test [9] is described as follows: qHTS for small molecule inhibitors of Yes1 kinase: Counter Assay (AID 686950).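 Further: no kinase present so only ADP-Glo detection of a fixed ADP amount is tested; luminescence from ADP-Glo reporting ADP in a fixed ATP and ADP mixture; series mostly up to about 77 µM; 0% = DMSO wells with ATP plus ADP and -100% = ATP-only wells without ADP.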 The method in brief: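 Luminescence read-out from ADP-Glo quantifies a fixed ADP amount (0.02 mM ADP with 0.08 mM ATP) after 60 min at room temperature; signal is normalized between DMSO wells with ATP/ADP and with 0.1 mM ATP alone.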
A short description of test [10]: qHTS assay to identify small molecules that stimulate interleukin-8 (IL-8) secretion (AID 651758; active means well fitted activation curve with a large enough effect in the signal ratio; the % refers to the signal ratio; further: potency means the concentration at half of the fitted maximal effect; on activation: 0% is about no effect). The method in brief:
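Secreted IL-8 measured by TR-FRET sandwich (cryptate and XL665 antibodies) from THP-1 cells exposed to compound overnight (16 hrs, 37 C).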

“And” between values parts separate entries of the source, which are not always exact repeats. Equal entries are not always repeated. Results filed as inconclusive are left out. Some structures have more than one record in an assay (separate samples or runs), and their calls can disagree. The source made the active and inactive calls. Unless noted, the call rests on the fitted dose curve; in most records, active means well fitted curve in the direction sought with a large enough effect; inconclusive means small, poorly fitted or top-dose-only effect, or another doubt; inactive means no such curve, though single readings can be large; an effect the other way counts as inactive or inconclusive.

Sequence of Tumor necrosis factor (Homo sapiens) (P01375 whole entry, looked up): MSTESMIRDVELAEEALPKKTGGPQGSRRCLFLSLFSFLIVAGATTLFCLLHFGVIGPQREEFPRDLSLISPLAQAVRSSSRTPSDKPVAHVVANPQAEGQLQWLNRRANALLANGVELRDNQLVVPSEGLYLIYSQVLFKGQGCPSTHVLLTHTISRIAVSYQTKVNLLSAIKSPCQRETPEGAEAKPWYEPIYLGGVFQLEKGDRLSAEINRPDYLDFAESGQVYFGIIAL
Sequence of Peroxisome proliferator-activated receptor alpha (Homo sapiens) (Q07869 whole entry, looked up): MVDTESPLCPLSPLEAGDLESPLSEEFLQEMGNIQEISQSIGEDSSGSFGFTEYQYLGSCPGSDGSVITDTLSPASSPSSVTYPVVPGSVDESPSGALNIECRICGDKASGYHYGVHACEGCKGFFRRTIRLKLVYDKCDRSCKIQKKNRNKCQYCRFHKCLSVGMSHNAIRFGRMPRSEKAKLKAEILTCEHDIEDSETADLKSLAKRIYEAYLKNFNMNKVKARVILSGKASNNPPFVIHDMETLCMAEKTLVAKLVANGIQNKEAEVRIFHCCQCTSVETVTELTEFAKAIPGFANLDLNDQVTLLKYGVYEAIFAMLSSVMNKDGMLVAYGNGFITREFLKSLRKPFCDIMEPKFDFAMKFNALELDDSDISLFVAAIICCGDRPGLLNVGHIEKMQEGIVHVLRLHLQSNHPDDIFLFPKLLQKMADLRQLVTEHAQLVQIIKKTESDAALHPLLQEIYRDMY
Sequence of Tyrosine-protein kinase Yes (Homo sapiens) (P07947 whole entry, looked up): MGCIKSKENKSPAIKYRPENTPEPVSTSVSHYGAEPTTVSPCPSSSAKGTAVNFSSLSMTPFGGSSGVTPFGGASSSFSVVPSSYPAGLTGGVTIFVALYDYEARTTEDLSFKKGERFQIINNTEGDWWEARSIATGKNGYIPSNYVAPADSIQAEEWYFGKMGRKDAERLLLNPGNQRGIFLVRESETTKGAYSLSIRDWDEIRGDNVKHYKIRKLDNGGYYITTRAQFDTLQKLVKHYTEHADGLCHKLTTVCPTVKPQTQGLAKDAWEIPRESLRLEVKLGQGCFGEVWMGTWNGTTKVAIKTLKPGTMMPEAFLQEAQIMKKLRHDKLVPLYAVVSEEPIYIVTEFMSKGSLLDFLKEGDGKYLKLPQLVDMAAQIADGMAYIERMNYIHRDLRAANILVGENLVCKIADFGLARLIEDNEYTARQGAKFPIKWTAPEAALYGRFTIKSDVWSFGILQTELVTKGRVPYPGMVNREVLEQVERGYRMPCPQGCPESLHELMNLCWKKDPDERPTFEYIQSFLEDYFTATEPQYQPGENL
Sequence of Nuclear receptor ROR-gamma (Homo sapiens) (P51449 whole entry, looked up): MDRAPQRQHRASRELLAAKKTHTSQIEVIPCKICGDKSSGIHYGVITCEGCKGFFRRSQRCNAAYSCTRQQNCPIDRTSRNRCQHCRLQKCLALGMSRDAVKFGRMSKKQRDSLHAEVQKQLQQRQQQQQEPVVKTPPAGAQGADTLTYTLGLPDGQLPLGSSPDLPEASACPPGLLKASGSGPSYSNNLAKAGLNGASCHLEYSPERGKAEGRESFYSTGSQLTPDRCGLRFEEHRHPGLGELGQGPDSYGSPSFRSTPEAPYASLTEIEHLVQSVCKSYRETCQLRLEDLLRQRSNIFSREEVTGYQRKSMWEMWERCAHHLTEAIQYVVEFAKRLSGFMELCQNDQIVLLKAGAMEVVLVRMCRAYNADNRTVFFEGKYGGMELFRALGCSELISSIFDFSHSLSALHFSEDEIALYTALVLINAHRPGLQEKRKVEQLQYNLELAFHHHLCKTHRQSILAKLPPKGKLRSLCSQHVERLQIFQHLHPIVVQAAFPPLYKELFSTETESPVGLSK

`CCOP(=S)(OCC)Oc1cc(C)nc(C(C)C)n1`: the Potency entry in test [1], in [2] and in test [6] was “inactive” in each case. Moreover, in test [3], the compound was called inactive. Also, the activation in test [4] is 1.79% (inactive) and 0.131% (inactive). Moreover, the max response in test [5] is -5.15% (inactive) and -1.07% (inactive).
On to `CNCC(O)c1ccc(O)cc1` (configuration not stated), for which the result in [3] and in test [7] was inactive. Moreover, the activation in test [4] is -0.394% (inactive). Besides, the max response in test [5] is -4.08% (inactive). Further, the Potency result in [6] was “inactive”.
As for `CC(C)C(=O)Nc1ccc([N+](=O)[O-])c(C(F)(F)F)c1`, the Potency in [1] is 42.2 µM (active); in [2], 42.2 µM (active); in test [6], 23.7 µM (active).
For the compound `O=c1c(O)c(-c2ccc(O)c(O)c2)oc2cc(O)cc(O)c12`, the Potency in test [8] was 15.4 µM (active).
Turning to `C[C@@H]1[C@@H](C(=O)C[C@H]2O[C@@H]3O[C@]4(C)CC[C@@H]5[C@H](C)CC[C@@H]([C@H]2C)[C@@]35OO4)O[C@@H]2O[C@]3(C)CC[C@H]4[C@H](C)CC[C@@H]1[C@@]24OO3`, the Potency result in [8] is “inactive”. Further, the call in test [9] was inactive.
With `CN(C)CCN(C)CCc1ccc(Cl)c(Cl)c1`, the Potency entry in [8] was “inactive”. Moreover, in [9], the call was inactive.
Turning to `C[C@]12C/C(=C/O)C(=O)C[C@@H]1CC[C@@H]1[C@@H]2CC[C@@]2(C)[C@H]1CC[C@]2(C)O`, the Potency entry in test [1], in [2] and in test [10] was “inactive” each time. The compound was called inactive in test [3]. The activation in [4] is 1.36% (inactive) and 0.159% (inactive). The max response in test [5] is -0.191% (inactive) and -0.334% (inactive).
Turning to `N[C@@H](Cc1ccc(N(CCCl)CCCl)cc1)C(=O)O`, the Potency entry in [1] and in test [2] was “inactive” in each case. The outcome in [3] was inactive. In addition, the activation in [4] is 3.17% (inactive) and 3.79% (inactive). In addition, the max response in test [5] is -0.479% (inactive) and -0.609% (inactive). The Potency in [6] was 26.6 µM (active).
With `O=c1oc2ccccc2c(O)c1C(CC(O)c1ccc(-c2ccc(Br)cc2)cc1)c1ccccc1` (configuration not stated), the activation in test [4] was -0.116% (inactive). Besides, the max response in test [5] was -1.05% (inactive).
Consider `NCC(O)c1ccc(O)cc1` (configuration not stated), for which the compound was called inactive in [3] and in test [7]. In addition, the Potency result in test [10] and in test [6] was “inactive” each time. Further, the activation in test [4] was -0.493% (inactive). The max response in [5] is -2.88% (inactive).
For `OCCOc1ccccc1`, the Potency result in test [1], in test [2] and in test [6] was “inactive” each time. For the same compound, in test [3], the compound was called inactive. Moreover, in [4], the activation was -1.68% (inactive) and 1.95% (inactive) and 8.55% (inactive). The max response in [5] was -6.3% (inactive) and -2.04% (inactive) and 0.179% (inactive).
For `Oc1ccc(Cl)cc1Cc1ccccc1`, the Potency in test [1] was 18.8 µM (active); in test [2], 21.1 µM (active). For the same compound, in test [3], the outcome was inactive. For the same compound, the activation in test [4] was 0.74% (inactive) and 2.47% (inactive). The max response in test [5] was 14% (inactive) and 4.54% (inactive).
For the compound `Cc1cc2c(C(C)C)c(O)c(O)c(C=O)c2c(O)c1-c1c(C)cc2c(C(C)C)c(O)c(O)c(C=O)c2c1O`, the Potency in [8] was 30.7 µM (active).
As to `C[C@@H]1O[C@@H](O[C@H]2C[C@@H](O)[C@]3(CO)[C@H]4[C@H](O)C[C@]5(C)[C@@H](C6=CC(=O)OC6)CC[C@]5(O)[C@@H]4CC[C@]3(O)C2)[C@H](O)[C@H](O)[C@H]1O`, in test [4], the activation is 6.71% (inactive). Further, the max response in test [5] is -0.456% (inactive). Besides, the result in test [7] was inactive.
`Oc1ccccc1-c1ccccc1`: the compound was classed as inactive in test [3]. The Potency result in test [10] and in test [6] was “inactive” in each case. The activation in test [4] was 0.277% (inactive) [middle of 4 runs]. Also, the max response in test [5] is -2.25% (inactive) and -0.4% (inactive) and 12.1% (inactive).
With `Oc1cccc2cccnc12`, in [3], the compound was classed as inactive. Besides, the Potency entry in test [10] is “inactive”. Further, the activation in [4] was 0.681% (inactive) and 3.98% (inactive). Further, in [5], the max response is -5% (inactive) and -2.57% (inactive). Further, the Potency entry in test [6] was “inactive and 3.35 µM (active)”.
For the compound `C[C@H]1O[C@@H](O[C@H]2[C@@H](O)C[C@H](O[C@H]3[C@@H](O)C[C@H](O[C@H]4CC[C@@]5(C)[C@H](CC[C@@H]6[C@@H]5CC[C@]5(C)[C@@H](C7=CC(=O)OC7)CC[C@]65O)C4)O[C@@H]3C)O[C@@H]2C)C[C@H](O)[C@@H]1O`, the max response in test [5] is -0.744% (inactive).
Take `CC(C)(C)CC(C)(C)c1ccc(O)cc1`: the Potency in test [5] is 25.1 µM (active).
Regarding `C[C@]12CCC(=O)C(O)=C1CC[C@@H]1[C@@H]2CC[C@]2(C)C(=O)CC[C@@H]12`, the activation in test [4] was 0.0711% (inactive). Besides, the max response in test [5] was -1.14% (inactive). Besides, in test [8], the Potency result was “inactive”. In addition, the call in [9] and in test [7] was inactive.
With `Clc1ccc(COC(Cn2ccnc2)c2ccc(Cl)cc2Cl)cc1` (configuration not stated), in test [3], the compound was called inactive. Also, the max response in test [5] is -5.88% (inactive).
Take `C[C@@H]1[C@@H](CC(C[C@H]2O[C@@H]3O[C@]4(C)CC[C@@H]5[C@H](C)CC[C@@H]([C@H]2C)[C@@]35OO4)C[S+](=O)([O-])c2ccc(COC(=O)N(C)C)cc2)O[C@@H]2O[C@]3(C)CC[C@H]4[C@H](C)CC[C@@H]1[C@@]24OO3` (some centres not stated): the Potency entry in test [8] is “inactive”. Moreover, the outcome in test [9] was inactive.
On to `CCCC(C)(COC(N)=O)COC(=O)NC(C)C` (configuration not stated), for which the result in [3] and in test [7] was inactive. Also, the Potency result in [10] and in [6] was “inactive” each time. In addition, the activation in test [4] is 0.419% (inactive) and -1.4% (inactive). Further, the max response in [5] was -0.746% (inactive) and -1.22% (inactive).
As to `COc1cc2c(c(OC)c1OC)-c1ccc(OC)c(=O)cc1[C@@H](NC(C)=O)CC2`, the Potency in test [10] was 53.1 nM (active) and 47.3 nM (active); in [6], 335 nM (active) and 119 nM (active).
For the compound `Oc1cc(Cl)ccc1Oc1ccc(Cl)cc1Cl`, the max response in test [5] is 13.1% (inactive).
In the case of `Cc1cc(SCc2sc(-c3ccc(C(F)(F)F)c(F)c3)nc2C)ccc1OCC(=O)O`, the activation in test [4] is 14.6% (inactive). Moreover, the Potency in test [5] is 2 µM (active). Further, the Potency result in test [8] was “inactive”. Besides, the compound was classed as inactive in test [9].
Regarding `Cn1cc(C2=C(c3cn(C4CCN(Cc5ccccn5)CC4)c4ccccc34)C(=O)NC2=O)c2ccccc21`, the Potency entry in test [8] was “inactive”. The compound was classed as inactive in [9].
As to `NC(=Nc1ccccc1)Nc1ccccc1`, the Potency in [4] was 11.2 µM (active).
Regarding `c1ccc2c(c1)Nc1ccccc1S2`, the Potency in test [1] was 42.2 µM (active); in [2], 66.8 µM (active). In test [5], the max response was -1.15% (inactive) and -1.18% (inactive). In [6], the Potency result is “inactive”.
For `Nc1ccncc1`, in [4], the activation is -2.98% (inactive). Further, in test [5], the max response is 0.27% (inactive). Besides, the result in [7] was inactive.
For `CC(=O)Oc1ccccc1C(=O)Nc1ncc([N+](=O)[O-])s1`, the Potency in test [1] was 7.5 µM (active); in test [2], 6.68 µM (active); in [4], 0.708 µM (active).
On to `C=C(C)[C@H]1Cc2c(ccc3c2O[C@@H]2COc4cc(OC)c(OC)cc4[C@@H]2C3=O)O1`, for which the activation in test [4] was 3.42% (inactive). Moreover, the max response in [5] was 7.18% (inactive). Moreover, in test [7], the compound was classed as inactive.
As for `O=c1[nH]c2ccccc2n1C1CCN(CCCC(c2ccc(F)cc2)c2ccc(F)cc2)CC1`, in test [4], the activation was 1.32% (inactive). Further, the max response in [5] was -0.751% (inactive).
As for `Cn1c(CCCC(=O)O)nc2cc(N(CCCl)CCCl)ccc21`, in test [8], the Potency entry is “inactive”. Besides, the call in [9] was inactive.
For the compound `COC1(CS(=O)c2ccccc2)CCN(CCc2c[nH]c3ccc(F)cc23)CC1` (configuration not stated), in test [8], the Potency entry is “inactive”. Besides, in test [9], the compound was called inactive.
With `Cc1sc2c(c1C)C(c1ccc(Cl)cc1)=N[C@@H](CC(=O)OC(C)(C)C)c1nnc(C)n1-2`, in test [8], the Potency entry is “inactive”. For the same compound, the compound was classed as inactive in test [9].
